DT40 TDP1 no CPT – qHTS for Inhibitors of human tyrosyl-DNA phosphodiesterase 1 (TDP1): qHTS in cells in absence of CPT; DT40 Tdp1-/- hTDP1 cells, no CPT, ATP luminescence, 48 h; Potency, µM (highest dose often 46.2 µM), inactives show at the highest dose activity change, negative = growth inhibition, most hits filed as inhibitors; hit rate 15% among 420,000; further: potency means the concentration at half of the fitted maximal effect; nearly all actives have a fitted effect of over 55% in size
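Chicken DT40 Tdp1-/- cells complemented with human TDP1, screened without camptothecin (DMSO vehicle only), 400 cells/well. Compounds pin-transferred, cells incubated at 37 °C for at least 48 hr. Growth read as ATP-dependent luminescence (CellTiter-Glo, 30 min at RT).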
TDP1 cell CPT – DT40-hTDP1 cell growth loss with CPT; chicken DT40 Tdp1-/-;hTDP1 cells + 20 nM CPT, ATP luminescence, 48 h; hit rate 12% among 420,000; Potency, µM (titrated, usually from 46.2 µM), without a hit: top-dose activity change, negative = growth inhibition, hits mostly inhibitors; further: potency means the concentration at half of the fitted maximal effect; nearly all actives have a fitted effect of over 55% in size
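Chicken DT40 Tdp1-/- cells complemented with human TDP1, 400 cells/well, exposed to compounds plus 20 nM camptothecin for at least 48 h at 37 C; viability read as ATP content by CellTiter-Glo luminescence.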
HT1080-NT tox – kills 2HG-producing HT-1080-NT fibrosarcoma cells; HT-1080-NT fibrosarcoma viability, CellTiter-Glo ATP luminescence, 48 h; Potency, µM (series often up to 46.1 µM), for the others: at the top dose activity, negative = less viability, usual class: cytotoxic; hit rate 1.6% among 360,000;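 further: NT is the 2HG producing partner of a matched IDH1 knockdown line; potency means the concentration at half of the fitted maximal effect; 0% = DMSO-treated cells and -100% = media-only wells without cells; nearly all actives have a fitted effect of over 55% in size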
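HT-1080-NT fibrosarcoma cells (2HG-overproducing), 750 cells/well in RPMI with 5% FBS, dosed after 2 h and incubated 48 h at 37C. CellTiter-Glo luminescence normalized to DMSO and no-cell wells; concentration-response curves fitted and classed.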
HT1080 IDH1KD tx – toxicity to HT-1080 IDH1 knockdown cells (counter line); AID 686971; HT-1080 IDH1 knockdown viability, ATP luminescence, 48 h; Potency, µM (series often up to 46.1 µM), for inactives: at the top dose activity, negative = toxicity, actives largely listed as cytotoxic; hit rate 2% among 360,000;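 further: potency means the concentration at half of the fitted maximal effect; 0% = DMSO wells and -100% = cell-free medium wells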
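IDH1KD HT-1080 cells, 750/well, RPMI + 5% FBS; compound pinned after 2 h settling; 48 h, 37 °C; CellTiter-Glo luminescence; % activity normalised to DMSO and no-cell wells; curves fitted, classed by r2 and efficacy.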
IL-1B inflam inh – blocks inflammasome-driven IL-1 beta release; AID 743279; hit rate 4.7% among 360,000; activity change, % at 57.5 µM; THP-1 LPS/ATP IL-1B secretion, AlphaLISA, 16 h; active compounds read low; in the data active means activity change below about -50%; inconclusive means mostly about -30% to -49%
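Secreted IL-1B measured by AlphaLISA bead assay after 16 h compound exposure of THP-1 cells; compounds (final up to 57.5 uM) added 1 h before LPS (250 ng/mL) and ATP (1.25 mM) stimulation; lower signal means less secretion.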
The depositor's hits bear a star; ? = inconclusive; · = no result shown; [ ] = remark or other dose. Compounds with a hit are over-represented: about 19% of the library has one in this group of screens. Unless noted, the call rests on the fitted dose curve; in most records, active means well fitted curve in the direction sought with a large enough effect; inconclusive means small, poorly fitted or top-dose-only effect, or another doubt; inactive means no such curve, though single readings can be large; an effect the other way counts as inactive or inconclusive. Unless noted, on the % scale 0 is the no-effect control and ±100 the full control effect.

SMILES	DT40 TDP1 no CPT	TDP1 cell CPT	HT1080-NT tox	HT1080 IDH1KD tx	IL-1B inflam inh
COc1ccc(-c2csc(NC(CO)c3nc4ccccc4n3CCOCCO)n2)cc1 (centres undefined)	?	?	0%	11%	-11
CCn1c(CNc2ccc(F)cc2)nnc1SCC(=O)N1CCCc2ccccc21	?	-26%	-3%	-12%	-25
C=CS(=O)(=O)c1ccc(Oc2ccc(S(=O)(=O)C=C)cc2)cc1	2.3µM*	2.3µM*	-4%	?	-105*
COc1ccc(NC(=O)CSCC(=O)Nc2ccc(C)c(S(=O)(=O)N3CCCCCC3)c2)cc1	-6%	-12%	-15%	-24%	-11
N#Cc1cn(CC(=O)N2CCc3ccccc3C2)c2ccccc12	?	-21%	-4%	0%	-14
CCOC(=O)c1sc(NC(=O)c2cc(-c3ccccc3C)nc3ccccc23)c(C#N)c1C	7.3µM*	9.2µM*	?	?	-83*
Cc1ccc(C)c(N(CC(=O)N/N=C/c2ccc(-c3ccc([N+](=O)[O-])cc3)o2)S(=O)(=O)c2ccccc2)c1	?	?	-3%	-4%	-14
COc1ccc(N2CCN(c3nc4cc(C)ccc4cc3C=O)CC2)cc1	?	?	9%	4%	-64*
CCOC(=O)[C@]12CCC=C1N(Cc1ccc(Cl)cc1Cl)C(=O)[C@H](CC(=O)NCCCN1CCCC1=O)C2	?	18µM*	-2%	3%	-12
COC(=O)c1ccc(/C=C2/SC(=S)N(CCC(=O)NCCCN3CCOCC3)C2=O)cc1	?	?	0%	17%	-57*
Cc1nc2sc3c(c2c(=N)n1N)CC(C)(C)OC3	0%	-2%	13%	26%	4
CN(C)C1(CNC(=O)C2CCN(S(=O)(=O)c3cc(Cl)ccc3Cl)CC2)CCCCC1	?	?	-9%	-21%	0
O=C(CSc1ccccc1C(=O)O)Nc1ccc2c(c1)OCO2	28%	-5%	0%	2%	12
COc1ccc(CCNS(=O)(=O)c2ccc(Cl)cc2)cc1OC	-10%	-28%	0%	-15%	0
CN(c1ccc(F)cc1)S(=O)(=O)c1ccc(Cl)c(C(=O)OCC(=O)NCc2ccco2)c1	?	-7%	1%	2%	13
COc1ccc([C@H]2CC(=O)C=C(c3ccc(C)cc3)C2)cc1OC	?	18µM*	4%	-11%	-13
O=C(c1cnc(N2CCN(c3ccccn3)CC2)c2ccccc12)N1CCN(c2cccc(Cl)c2)CC1	12µM*	13µM*	-21%	?	-60*
O=C(c1ccco1)N1CCN(C2=NS(=O)(=O)c3ccccc32)CC1	-6%	14%	17%	16%	0
FC(F)(F)c1ccc(C2[C@H]3CN(CC4CCCCC4)[C@H](c4ccccc4)C34CC2(c2cccnc2)C4)cc1 (some centres undefined)	16µM*	?	2%	1%	-4
Cc1nn(C)c(C)c1/C=N/N=C1\CCC2C3CCc4cc(O)ccc4C3CCC12C (centres undefined)	12µM*	?	-2%	-3%	-8
CCOC(=O)N1CCN(C(=O)c2ccc(OC)cc2)CC1	-18%	0%	4%	-5%	-12
COc1ccc(-c2nc3cnc(N(C)C)nc3n(Cc3ccc(F)cc3)c2=O)cc1	-1%	-8%	·	·	·
COc1ccc(-n2c(CCc3ccccc3)nnc2SCC(=O)c2ccccc2)cc1	?	?	-2%	-4%	-80*
CS(=O)(=O)N1CCc2cc(C(=O)NCc3ccccc3)ccc21	-26%	-8%	·	·	·
O=c1c2ccccc2oc2nc(-c3ccco3)n(Cc3ccccc3)c(=O)c12	21µM*	?	5%	-1%	11
SMILES	DT40 TDP1 no CPT	TDP1 cell CPT	HT1080-NT tox	HT1080 IDH1KD tx	IL-1B inflam inh
COc1ccc(-n2c(-c3ccc(Cl)cc3)c[n+]3c2CCCCC3)cc1	0.73µM*	0.82µM*	?	?	0
CC1=CC2=NC(=O)/C(=C\c3cc(C)n(-c4ccccc4F)c3C)C(=N)N2O1	29µM*	-17%	-3%	-17%	-22
COc1ccc(-n2c(/C=C/c3cccc4ccccc34)nc3ccccc3c2=O)cc1OC	15µM*	?	·	·	·
CCN(CC)S(=O)(=O)c1ccc2c(c1)N(CC(=O)Nc1cccc(C)c1C)C(=O)C1CCCN21 (centres undefined)	?	-18%	·	·	·
COc1ccc(C(=O)NCc2cn3ccsc3n2)cc1OC	-3%	-6%	1%	3%	-14
O=C(OCc1cn([C@H]2CN(Cc3cccs3)[C@@H](c3ccc(Cl)cc3)C[C@@H]2O)nn1)c1ccccc1	-26%	?	6%	6%	18
CCOC(=O)C1(C)NC(c2cccs2)C2C(=O)N(c3ccc(OC)cc3)C(=O)C21 (centres undefined)	18µM*	10µM*	15%	10%	15
Cc1nn(-c2ccccc2)c(-c2ccccc2[N+](=O)[O-])c1CC#N	16µM*	?	0%	-3%	10
COc1ccccc1CN1CCC2(CCC(CNC(=O)c3ccccc3N(C)C)O2)CC1 (centres undefined)	?	-12%[9.04 µM]	·	·	·
Cc1cc(=O)n(CC(=O)O)c2ccccc12	5%	-13%	0%	3%	18
O=C1C[C@H]2C=CCc3cccc(c32)CN1Cc1ccc(Cl)cc1	13µM*	?	·	·	·
CC1(C)Nc2cccc3cccc(c23)N1	16µM*	?	-3%	1%	7
COc1ccc(N2C(=O)CC(Sc3n[nH]c(-c4cccc(C)c4)n3)C2=O)cc1 (centres undefined)	3.7µM*	0.92µM*	4%	?	-30
CC(C)(C)c1ccc(C(=O)Nc2cccc(-n3cnnn3)c2)cc1	2.6µM*	?	14%	0%	-14
CC1Cc2ccccc2N1c1ncnc2c1nnn2Cc1ccccc1Cl (centres undefined)	?	?	-3%	2%	32
Cc1ccc(S(=O)(=O)CCC(=O)Nc2nc3c(s2)CCCC3)cc1	29µM*	?	-29%	-18%	28
COc1cc(/C=N/NC(=O)c2ccc(CN3C(=O)c4cccc5cccc3c45)cc2)cc(OC)c1O	?	13µM*	-29%	?	40
COC(=O)[C@@]1(Cc2ccc(OC)cc2)[C@@H]2C(=CC(=O)[C@H]2CC(=O)C(=O)N(C)C)CN1C(=O)c1ccccc1	16µM*	-96%	?	?	-76*

Screens from PubChem BioAssay.
